From PubChem
Myc binder = binders of human c-Myc, primary screen, biochemical, small molecule microarray, anti-His fluorescence; calls only; hit rate 1.5% among 17,000; His-c-Myc binding; Myc proto-oncogene protein (Homo sapiens), P01106;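 active = spot fluorescence over background with P-value below 7% in all four replicate spots, showing protein binding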;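 note: score is binary with 100 for all four spots passing and 0 otherwise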
STAT3 SMM = STAT3 binders, primary screen, biochemical, small molecule microarray, single point, set 2; AID 624138, 2012; hit rate 0.2% among 17,000; calls only; Signal transducer and activator of transcription 3 (Homo sapiens), P40763; His-STAT3 binding, anti-His fluorescence;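 active = compounds whose four printed spots each show fluorescence over background unusually high for their array block, chance value under 7%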
Target sequence (P40763 whole entry, looked up): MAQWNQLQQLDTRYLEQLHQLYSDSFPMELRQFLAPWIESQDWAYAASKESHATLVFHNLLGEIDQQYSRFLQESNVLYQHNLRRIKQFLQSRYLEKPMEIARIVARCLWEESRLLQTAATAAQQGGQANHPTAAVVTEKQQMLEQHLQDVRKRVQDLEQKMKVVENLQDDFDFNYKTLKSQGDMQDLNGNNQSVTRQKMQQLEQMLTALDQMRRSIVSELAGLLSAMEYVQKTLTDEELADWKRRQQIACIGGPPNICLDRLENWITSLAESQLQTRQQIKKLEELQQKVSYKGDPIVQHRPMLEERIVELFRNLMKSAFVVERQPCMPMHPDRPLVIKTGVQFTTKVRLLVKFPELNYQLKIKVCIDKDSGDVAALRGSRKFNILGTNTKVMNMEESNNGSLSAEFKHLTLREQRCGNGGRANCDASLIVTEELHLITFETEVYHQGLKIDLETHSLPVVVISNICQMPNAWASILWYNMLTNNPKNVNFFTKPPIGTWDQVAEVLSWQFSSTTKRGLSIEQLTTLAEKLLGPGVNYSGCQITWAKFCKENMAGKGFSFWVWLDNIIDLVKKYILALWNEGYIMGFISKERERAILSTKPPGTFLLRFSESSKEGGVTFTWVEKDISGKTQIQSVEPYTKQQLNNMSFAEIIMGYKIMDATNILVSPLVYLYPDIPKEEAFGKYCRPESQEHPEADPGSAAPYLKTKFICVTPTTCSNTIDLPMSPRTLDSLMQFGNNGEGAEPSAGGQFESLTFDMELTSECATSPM
p53 PUMA act = mutant p53 pathway re-activators, primary screen, cell-based, SW480, luciferase, single point, HTS; hit rate 1.5% among 28,000; SW480 PUMA-promoter luciferase, p53 mutant reactivation; AID 624151, 2012; activation, % at 9.98 µM; in the data active = activation above about 52%
NFkB SMM = binders of NF-kB p50 subunit, primary screen, biochemical, small molecule microarray, anti-His fluorescence; Nuclear factor NF-kappa-B p105 subunit (Homo sapiens), P19838; calls only; hit rate 1.3% among 17,000; anti-His fluorescence binding; AID 624139, 2012;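 active = spot fluorescence over background significantly raised, with a chance value under 7% in all four replicate spots of the compound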;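 note: probe protein is his-tagged human p50 processed subunit at 1 µg/ml; raw spot fluorescence signals with no normalization applied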
mut p53 SMM = binders of human mutant p53, primary screen, biochemical, small molecule microarray, anti-GST fluorescence. small molecule microarray binding. calls only. hit rate 0.4% among 17,000. AID 624136, 2012;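 active = compounds whose four printed spots each glow above background more than chance allows, each with a p-value under 7%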
Active calls of the source: *; i = inactive; x = no result given; + = active, no number. A selection: hits, their analogues and other compounds. The true share with any hit is near 2.6%.

SMILES | Myc binder | STAT3 SMM | p53 PUMA act | NFkB SMM | mut p53 SMM
Cc1ccccc1OCC(=O)Nc1cccc(C(=O)O)c1 | x | x | -93.0 | x | x
O=C(CC1(O)C(=O)N(Cc2cccc3ccccc23)c2ccccc21)c1ccc(F)cc1 (centres undefined) | x | x | -10.2 | x | x
CCC(=O)Nc1ccc(Cl)c(NC(=O)COc2ccccc2C)c1 | x | x | 106.7* | x | x
O=C1O[C@@H](c2ccccc2)[C@@H](c2ccccc2)N2[C@@H](c3ccc(O)cc3)[C@]3(C(=O)Nc4ccc(C#CC5(O)CCCCCC5)cc43)[C@@H](C(=O)N3CCCCCCC3)[C@H]12 | i | + | x | i | i
COc1ccc(-c2oc3cc(O[C@@H]4O[C@@H](C)[C@H](O)[C@@H](O)[C@H]4O)cc(O)c3c(=O)c2O[C@@H]2O[C@H](CO)[C@@H](O)[C@H](O)[C@H]2O)cc1 | i | i | 2.0 | i | i
COc1ccc(Cl)cc1NC(=O)COc1ccccc1OC | i | i | 99.4* | i | i
C[C@@H]1CCCCO[C@H](CN(C)C(=O)CCC(F)(F)F)[C@@H](C)CN([C@H](C)CO)C(=O)c2cc(NS(=O)(=O)c3cccs3)ccc2O1 | i | i | -4.5 | i | i
COc1ccc(-c2nc3ccccc3s2)cc1NC(=O)COc1ccccc1[N+](=O)[O-] | x | x | 28.0 | x | x
COc1ccccc1C(=O)Nc1ccc2c(c1)nc(CCNC(C)=O)n2C | x | x | 131.4* | x | x
CC1(C)CC(=O)c2c(O)cc(OCC(=O)c3ccc(Cl)c(Cl)c3)cc2O1 | x | x | 39.5 | x | x
COCCNC(=O)c1cc(-c2cccnc2)nc2ccc(Br)cc12 | i | i | 11.9 | i | i
Cc1ccc(-c2cc(C(=O)Nc3sc(C)c(-c4ccccc4)c3C(N)=O)c3ccccc3n2)o1 | x | x | 104.9* | x | x
CC(C)c1ccc(OCC(=O)Nc2ccccc2C#N)c(Br)c1 | i | i | 129.5* | i | i
Cc1ccccc1OCC(=O)Nc1cccc(NC(=O)C(C)C)c1 | x | x | 61.7* | x | x
C[C@@H]1CN([C@@H](C)CO)C(=O)c2cc(NC(=O)Nc3ccccc3)ccc2O[C@@H](C)CCCCO[C@H]1CN(C)Cc1ccncc1 | + | i | -3.8 | i | i
COc1ccc(OCC(=O)Nc2cc(-c3nc4ccccc4s3)ccc2C)cc1 | x | x | 30.4 | x | x
O=C(CSc1nc(-c2ccccc2)c(-c2ccccc2)[nH]1)Nc1ccccc1Cl | x | x | 0.7 | x | x
Cc1ccc(OCC(=O)Nc2cc3nn(-c4ccc(C)cc4)nc3cc2C)cc1 | i | i | 29.3 | i | i
C[C@@H]1CCCCO[C@@H](CN(C)Cc2ccccc2)[C@H](C)CN([C@H](C)CO)C(=O)c2cc(NC(=O)Nc3ccc4c(c3)OCO4)ccc2O1 | i | i | -25.0 | + | i
Cc1cc(OCC(=O)Nc2ccccc2CO)cc(C)c1Br | x | x | 17.5 | x | x
COC(=O)c1cccc(-n2c(CCC(=O)O)ccc2-c2cccs2)c1 | i | i | 62.7* | i | i
N#Cc1ccccc1CSc1nnc(-c2ccco2)n1-c1ccccc1 | x | x | 4.5 | x | x
CC1(C)CC[C@]2(C(=O)O[C@@H]3O[C@H](CO)[C@@H](O)[C@H](O)[C@H]3O)CC[C@]3(C)C(=CCC4[C@@]5(C)C[C@@H](O)[C@H](O)[C@@](C)(COC(=O)c6cc(O)c(O)c(O)c6)C5[C@H](O)C[C@]43C)[C@@H]2C1 (some centres undefined) | i | i | -37.2 | i | i
C[C@@H]1CN([C@@H](C)CO)C(=O)c2cc(NS(=O)(=O)c3cccs3)ccc2O[C@@H](C)CCCCO[C@@H]1CN(C)C(=O)CCC(F)(F)F | i | i | -2.0 | + | i
O=C(NCc1ccccc1)[C@@]1(Cc2ccccc2)N=C(c2ccc(OCCCO)cc2)O[C@H]1c1ccccc1 | i | i | x | i | +
SMILES | Myc binder | STAT3 SMM | p53 PUMA act | NFkB SMM | mut p53 SMM
Cc1sc(NC(=O)c2cnccn2)c(C(N)=O)c1-c1ccccc1 | x | x | 98.8* | x | x
Cc1ccc(NC(=O)C(C)Sc2nccc(C)n2)cc1 (centres undefined) | x | x | 3.1 | x | x
C[C@@H]1CCCCO[C@@H](CN(C)C(=O)CCC(F)(F)F)[C@H](C)CN([C@@H](C)CO)C(=O)c2cc(NS(=O)(=O)c3ccccc3)ccc2O1 | + | i | -12.5 | + | i
Cc1ccc2nc(-c3cccc(Br)c3)cc(C(=O)NCc3cccnc3)c2c1 | x | x | 57.5* | x | x
Cc1c(Br)ccc(NC(=O)Cn2cnc3sc4c(c3c2=O)CCCC4)c1C | i | i | 4.5 | i | i
C[C@@H]1O[C@@H](O[C@H]2[C@H](O[C@H]3CC[C@@]4(C)C(CC[C@]5(C)C4C=C[C@]46OC[C@@]7(CCC(C)(C)C[C@H]74)[C@@H](O)C[C@]65C)[C@]3(C)CO)O[C@H](CO)[C@@H](O)[C@@H]2O[C@@H]2O[C@H](CO)[C@@H](O[C@@H]3O[C@@H](C)[C@H](O)[C@@H](O)[C@H]3O)[C@H](O)[C@H]2O)[C@H](O)[C@H](O)[C@H]1O (some centres undefined) | + | i | -87.0 | + | i
COc1ccc(C#Cc2ccc3c(c2)[C@]2(C(=O)N3)[C@H](c3ccc(O)cc3)N3[C@H](c4ccccc4)[C@H](c4ccccc4)OC(=O)[C@H]3[C@@H]2C(=O)N2CCCCCCC2)cc1 | i | + | x | i | +
COC(=O)c1ccccc1Oc1nc(NC(C)C)nc(NC(C)C)n1 | i | i | -12.2 | i | i
COC(=O)c1c(NC(=O)c2ccc(NS(C)(=O)=O)cc2)sc2c1CCCC2 | x | x | -5.5 | x | x
COC(=O)[C@]1(Cc2ccccc2)N=C(c2ccc(OCCCO)cc2)O[C@@H]1c1ccccc1N=[N+]=[N-] | i | i | x | + | +
C=CCN1Cc2ccccc2[C@H]2OC(c3ccc(OCCCO)cc3)=N[C@@]2(CC=C)C1=O | i | i | x | i | +
CC(C)NC(=O)Nc1ccc2c(c1)C(=O)N([C@@H](C)CO)C[C@@H](C)[C@H](CN(C)Cc1ccccc1)OCCCC[C@H](C)O2 | + | i | 7.4 | + | i
N=c1ncn(Cc2ccccc2)c2nc(SCC(=O)O)[nH]c12 | i | i | 14.8 | i | i
CCOC(=O)c1cc(-c2ccccc2)sc1NC(=S)Nc1cnccn1 | i | i | -31.5 | i | i
[N-]=[N+]=NCc1ccccc1C[C@@]1(C(=O)N2CCOCC2)N=C(c2ccc(OCCCO)cc2)O[C@@H]1c1ccccc1 | i | i | x | i | i
C[C@@H]1O[C@@H](O[C@H]2[C@H](O[C@H]3CC[C@@]4(C)C(CC[C@]5(C)C4CC=C4C6CC(C)(C)CC[C@]6(C(=O)O[C@@H]6O[C@H](CO[C@@H]7O[C@H](CO)[C@@H](O[C@@H]8O[C@@H](C)[C@H](O)[C@@H](O)[C@H]8O)[C@H](O)[C@H]7O)[C@@H](O)[C@H](O)[C@H]6O)CC[C@]45C)[C@]3(C)CO)OC[C@H](O)[C@@H]2O)[C@H](O)[C@H](O)[C@H]1O (some centres undefined) | i | i | 8.4 | i | i
Cc1ccc(-c2csc3nnc(SCC(=O)c4ccc(Cl)c(Cl)c4)n23)cc1 | x | x | -0.8 | x | x
C[C@]12C[C@H](O)C3C(CC[C@@H]4C[C@H](O)CC[C@]34C)C1CC[C@@H]2C(=O)CO (some centres undefined) | i | i | -1.0 | i | i
Cc1ccc(-c2cc(C(=O)NCc3cccnc3)c3cc(Br)ccc3n2)cc1 | x | x | 67.0* | x | x
CC1(C)Cc2nc3sc4c(=O)n(CC(=O)NCCc5ccccc5)cnc4c3cc2CO1 | x | x | 11.8 | x | x
CS(=O)(=O)N(CC(=O)Nc1ccc(C(F)(F)F)cc1)c1ccccc1Cl | i | i | -10.5 | i | i
CC1(C)O[C@H]2CC(=O)OC[C@@]23[C@H]1CC(=O)[C@@]1(C)C2=CC(=O)O[C@@H](c4ccoc4)[C@]2(C)CC[C@@H]13 | + | i | -4.9 | + | i
C=CC[C@]1(C(=O)NCCCOC)COC(c2ccc(OCCCO)cc2)=N1 | + | i | x | + | i
CC(C)(C)c1ccc(C(=O)N2CCN(c3ccc([N+](=O)[O-])c(NCc4cccnc4)c3)CC2)cc1 | x | x | -100.5 | x | x
CC(C)NC(=O)Nc1ccc2c(c1)C(=O)N([C@@H](C)CO)C[C@@H](C)[C@@H](CN(C)S(=O)(=O)c1ccccc1)OCCCC[C@@H](C)O2 | + | + | 5.4 | i | i
CCn1cc(CNC(=O)c2cc(-c3cccnc3)nc3ccc(Br)cc23)c(C)n1 | x | x | -0.2 | x | x
O=C(CSc1ncnc2sc3c(c12)CCC3)Nc1cccc(-c2nc3ccccc3s2)c1 | x | x | 80.0* | x | x
O=C(NCCCN1CCOCC1)c1cnn2c(C(F)F)cc(-c3ccccc3)nc12 | x | x | -3.3 | x | x
